A selection: hits, their analogues and other compounds. The true share with any hit is near 3.2%.
TROY signal inh – inhibitors of TROY-dependent NF-kB signaling; Q293 LMP1-TROYcd NF-kB luciferase reporter, 4 h; inhibition, % at 10 µM; actives 0.98% (n = 360,000);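 active means compounds whose plate-normalised and pattern-corrected inhibition of the luciferase reporter signal at the single screening dose is 50% or more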
LGR2 inh – blocks bursicon-induced cAMP signaling via Drosophila LGR2 | HEK293 LGR2, CRE-luciferase, bursicon-stimulated, 4 h | inhibition, % at 9.99 µM | actives 0.35% (n = 380,000);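 active means drop in luminescence signal, shown as inhibition above about 50% in the replicate tests, limit read from the data, passing the limit was not always enough; inconclusive means probably only some replicates passing the limit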;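 further: agonist challenge used bursicon conditioned medium at about half maximal strength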
TWEAK-Fn14 inh – TWEAK-Fn14 signaling inhibition; TWEAK-stimulated Fn14 reporter cells, luciferase luminescence, 8 h; inhibition, % at 10 µM; actives 2% (n = 360,000); AID 1159606; in the data active means inhibition above about 50%
PAX8 inh HTS – lowers PAX8-driven luciferase in RMG-I cells; RMG-I TPO-luciferase reporter, SteadyGlo, 24 h; inhibition, % at 12.6 µM; actives 1.2% (n = 360,000);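 active means mean replicate inhibition at least 60% with every replicate also reaching 60%; inconclusive means only one of the two criteria is met; inactive means mean below 60% and not all replicates reaching 60%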;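 further: luciferase light reporting Pax8 driven TPO promoter activity; plate controls were median of neutral control wells for no effect and mitoxantrone controls for full effect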
LMP1 NFkB inh – reduces LMP1-driven NF-kappaB luciferase signal | LMP1-induced NF-kappaB luciferase reporter cells, luminescence | inhibition, % at 12.5 µM | actives 0.69% (n = 350,000) | AID 504558; in the data active means inhibition above about 41%; inconclusive means no clear call, values can overlap the other calls;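 further: 0% = neutral control wells and 100% = reference inhibitor control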
EWS-Fli inh – blocks EWS/Fli oncoprotein-driven transcription; A673 NR0B1-luciferase reporter, viability-normalised; inhibition, % at 12.6 µM; actives 0.67% (n = 350,000); AID 651661;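 active means mean inhibition of at least 50% after viability correction, with every replicate also passing that limit; inconclusive means mean reaches 50% but only one of two replicates passes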;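 further: firefly luciferase signal divided by Alamar Blue viability fluorescence both relative to DMSO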
Active calls of the source: *; ? = inconclusive; / = not tested or not shown.

SMILES | TROY signal inh | LGR2 inh | TWEAK-Fn14 inh | PAX8 inh HTS | LMP1 NFkB inh | EWS-Fli inh
CO[C@H]1CN(C)C(=O)c2cc(NC(=O)C3CCCC3)ccc2OC[C@@H](C)N(C(=O)CC2CC2)C[C@H]1C | / | 19 | / | / | / | 0
CC(=O)N1[C@H](CO)[C@@H](c2ccccc2)[C@H]1CN(C(=O)NC(C)C)C1CCCC1 | / | 0 | / | 13 | / | 0
Cc1cc(C)c(C(=O)COC(=O)Cn2cnnn2)cc1C | 8 | / | -16 | / | -4 | /
Cc1cc(O)cc(O)c1-c1onc(C(F)(F)F)c1-c1cscn1 | / | / | 52* | / | 6 | /
CN1CCN(c2ccc(-c3cccc(NC(=O)COc4ccc(Cl)cc4Cl)c3)nn2)CC1 | 74* | -27 | 63* | -80 | -18 | 32
O=C(Nc1ccn(CCOC(=O)c2ccccc2)c(=O)n1)c1ccccc1 | 54* | -2 | -10 | -4 | / | -14
COc1ccc2c3c(n(C)c2c1)[C@H](CO)N(C(=O)NC(C)C)CC31CN(C(C)=O)C1 | / | -5 | / | -22 | / | 0
CCCNc1ncnc2ccc(Br)cc12 | / | / | / | 7 | / | -9
CCCNC(=O)N1CC2(C1)CN(C(=O)COC)[C@@H](CO)c1c2c2ccc(OC)cc2n1C | / | 17 | / | / | / | -12
COc1ccc(C(C)=O)cc1CSc1nnc(Nc2ccccc2)s1 | 40 | 12 | 70* | 16 | 22 | /
COc1ccc(CN(C)C(=O)c2ccc(OCC(=O)Nc3cccc(C(F)(F)F)c3)c(OC)c2)c(OC)c1 | 44 | -2 | 50 | 37 | 31 | 40
C[C@@H]1CCCCO[C@H](CN(C)C)[C@H](C)CN([C@@H](C)CO)C(=O)c2cc(NC(=O)C3CCCCC3)ccc2O1 | / | 1 | / | -5 | / | 1
Cc1ccc(-n2nnnc2CNC(=O)c2ccc(Br)o2)cc1C | 2 | 11 | -3 | 9 | -7 | /
COc1ccc(NC(=O)Nc2ccc3c(c2)CC(=O)N([C@H](C)CO)C[C@H](C)[C@@H](CN(C)Cc2ccc(-c4ccccc4)cc2)O3)cc1 | / | -6 | / | 68* | / | 15
COc1ccc([Si](C)(C)[C@H]2[C@H](CCO)O[C@@]3(C(=O)N(Cc4ccc(N5CCOC5=O)cc4)c4ccccc43)[C@@H]2C)cc1 | / | / | / | 107* | / | 24
Cc1cccc(S(=O)(=O)N2CC[C@H]3[C@H](CO)Nc4ccc(-c5ccccc5F)cc4[C@H]32)c1 | / | 2 | / | 12 | / | 11
CC=Cc1ccc2n(c1=O)C[C@@H]1[C@@H](CO)[C@H](C(=O)NCC(F)(F)F)[C@H]2N1C(=O)C1CC1 (mixture of isomers) | / | 0 | / | / | / | 7
C[C@H]1CN([C@@H](C)CO)S(=O)(=O)c2ccc(-c3ccc(F)cc3)cc2O[C@H]1CN(C)CC1CC1 | / | 3 | / | 5 | / | 4
Cc1ccccc1S(=O)(=O)N1C[C@@H](O)COC[C@@H]2O[C@H](CC(=O)O)CC[C@H]21 | / | 1 | / | -2 | / | -2
Cc1cc(=O)oc(C)c1C(=O)N1CCCc2ccccc21 | 12 | / | 97* | 6 | -4 | /
CC(NC(=O)c1ccc(N(C)C)cc1)C(c1cccs1)N1CCN(C)CC1 (stereo not given) | 62* | / | 44 | / | -21 | /
C[C@H](CO)N1C[C@H](C)[C@@H](CN(C)S(=O)(=O)c2cccs2)Oc2ccc(NC(=O)CCN3CCOCC3)cc2CC1=O | / | -1 | / | -12 | / | 0
COc1ccccc1C(=O)Nc1ccc2c(c1)C(=O)N(C)C[C@@H](OC)[C@H](C)CN(C)[C@H](C)CO2 | / | -5 | / | -6 | / | 16
Cc1ccc2nc(/C(C#N)=C/c3cn[nH]c3-c3ccc(F)cc3)[nH]c2c1 | 16 | / | 59* | / | 13 | /
C=C(C)CN=C1SC(C(=O)Nc2sc3c(c2C(=O)OC)CCC3)C(N)=C1C(N)=O (stereo not given) | 5 | 5 | 57* | 0 | -10 | -5
SMILES | TROY signal inh | LGR2 inh | TWEAK-Fn14 inh | PAX8 inh HTS | LMP1 NFkB inh | EWS-Fli inh
O=C(N/N=C/C=C/c1ccccc1)c1ccncc1 | 17 | -6 | 2 | -17 | -4 | /
CCCOc1ccc(/C=N/Nc2cccc([N+](=O)[O-])c2)c(O)c1 | -58 | -80 | -9 | -102 | -60 | /
Fc1ccc2cnc(CCO[C@H]3CCCCO3)cc2c1 | 9 | 54* | 67* | -46 | 15 | 46
Cc1ccccc1Cn1ccc(=NCc2ccccc2)cc1 | / | 5 | / | 85* | / | 13
Cc1ccc2c(c1)/C(=N/O)CCS2 | -12 | / | 65* | 10 | 8 | /
Cc1ccc(S(=O)(=O)N2CCN(c3ccnc4cc(Cl)ccc34)CC2)cc1 | 31 | 8 | 51* | -8 | 5 | 5
Cc1nn(-c2ccccc2)c(Cl)c1/C=C1\SC(=S)NC1=O | 51* | / | 30 | / | 0 | /
C[C@H]1CN([C@@H](C)CO)C(=O)Cc2cc(NC(=O)CCC(F)(F)F)ccc2O[C@H]1CN(C)Cc1ccc(-c2ccccc2)cc1 | 25 | 5 | 17 | 19 | -10 | 19
CC1=[N+](C)c2c(ccc3cccnc23)C1(C)C | 45 | ? | 78* | 85* | 20 | 20
Nc1nc2ccc(Cl)cc2cc1C(=O)NCCc1c[nH]c2ccccc12 | 21 | / | 52* | / | / | /
COc1ccc(S(=O)(=O)N(C)C[C@H]2OCCCC[C@H](C)Oc3ccc(NS(=O)(=O)c4c(C)noc4C)cc3C(=O)N([C@H](C)CO)C[C@@H]2C)cc1 | / | -4 | / | 12 | / | 5
C/C(=N\NC(=O)C1COc2ccccc2O1)c1ccc(C)o1 (stereo not given) | 1 | / | 3 | -9 | 1 | /
Cc1ccccc1CNc1ccc(C(CC(N)=O)NC(=O)c2ccc(Br)cc2)cc1[N+](=O)[O-] (stereo not given) | 23 | -9 | -10 | 6 | 60* | 4
Cc1onc(-c2ccccc2Cl)c1C(=O)Nc1ccc(-c2nnc3n2CCCCC3)cc1 | -2 | / | 99* | -3 | 2 | /
O=C(NCCc1c[nH]c2ccccc12)c1cccnc1 | -16 | / | -4 | 71* | -11 | -2
